Measured values taken from PubChem BioAssay (EPA / NIEHS).
The source made the active and inactive calls. Rule for the calls: active = hit-call score of the fitted dose curve at least 0.9, where 1 is the maximum; inactive = score below 0.9. Peptide text beside a SMILES is read from it.

Test: ATG_GATA_CIS: Attagene CIS-FACTORIAL HepG2 Assay for human GATA Binding Protein (AID 2282944)
Conditions: HepG2 GATA cis-element reporter, Attagene multiplex mRNA; actives raise or lower the signal
Protocol: ATG_CIS is a cell-based, multiplexed-readout assay that uses HepG2, a human liver cell line, with measurements taken at 24 hours after chemical dosing in a 24-well plate.ATG_GATA_CIS is one of 52 assay component(s) measured or calculated from the ATG_CIS assay. It is designed to make measurements of mRNA induction, a form of inducible reporter, as detected with fluorescence intensity signals by Reverse transcription polymerase chain reaction (RT-PCR) and Capillary electrophoresis technology.Data from the assay component ATG_GATA_CIS was analyzed into 1 assay endpoint. This assay endpoint, ATG_GATA_CIS, was analyzed with bidirectional fitting relative to DMSO as the negative control and baseline of activity. Using a type of inducible reporter, measures of mRNA for gain or loss-of-signal activity can be used to understand the reporter gene at the transcription factor-level as they relate to the gene GATA1. Furthermore, this assay endpoint can be referred to as a primary readout, because this assay has produced multiple assay endpoints where this one serves a reporter gene function. To generalize the intended target to other relatable targets, this assay endpoint is annotated to the dna binding intended target family, where the subfamily is GATA proteins.
Human liver HepG2 cells are transiently transfected with multiple reporter transcription units (MRTUs) in 6-well plates using FuGene 6 reagent (Roche; 3 ml FuGene/1 mg DNA). The MRTU constructs are regulated by a cis-regulating element (promoter). […] A major difference between the CIS and TRANS system is that in CIS activities of endogenous TFs are measured, whereas the TRANS assay evaluates changes in activities of exogenous, chimeric NR-Gal4 proteins. […] At the end of 24 hour incubation, total RNA was isolated using TriZol reagent (Invitrogen). The isolated RNA is then reverse-transcribed using oligo(dT) primer and Mo-MLV reverse transcriptase (Invitrogen) with DNAse I (Ambion) treatment for 30 min. The one-tenth of the produced cDNA was amplified by PCR using Taq DNA polymerase (Invitrogen) and two reporter sequence-specific primers. The PCR products were fluorescently labeled by primer extension with 6-arboxyfluorescein (6-FAM) 5'-labeled reporter sequence-specific primer (2 min at 95 C, 20 s at 68 C and 10 min at 72 C) and these products were digested with 5U of HpaI (New England Biolabs) for 2h at 37 C. The fragments were purified using Qiaquick PCR columns (Qiagen), analyzed on an ABI 3130xL genetic analyzer (Applied Biosystems) with peak positions identified by using a set of X-rhodamine (ROX)-labeled MapMarker1000 molecular weight standards (BioVentures). The raw capillary electrophoresis data was processed using Attagraph software (Attagene).

Structure (SMILES) | outcome
O=C(Oc1ccccc1)c1ccccc1C(=O)Oc1ccccc1 | inactive
CC(=O)CCC=C(C)C | inactive
CC(C)[N+](C)(CCOC(=O)C1c2ccccc2Oc2ccccc21)C(C)C | inactive
CCCCc1ccc(Cl)cc1 | inactive
C=CC(=O)OCCCCCCCC(C)C | inactive
Cc1c(O)cccc1O | inactive
O=C(Cl)c1c(Cl)c(Cl)c(C(=O)Cl)c(Cl)c1Cl | inactive
O=S(=O)(O)c1ccc(N=Nc2c(O)ccc3ccccc23)cc1 | inactive
Clc1cccnc1 | inactive
CC(=O)OC1CCCCC1 | inactive
C1CNCCN1 | inactive
COC(C=C(C)CCC=C(C)C)OC | inactive
Cn1ccnc1 | inactive
CCc1occc(=O)c1O | inactive
CCC(C)C(=O)OC (stereo not given) | inactive
C=C(C)[C@@H]1CC=C(C)CC1 | inactive
COCC(=O)O | inactive
CC(C)=CCCC(C)=CC#N | inactive
Nc1ccc(Cl)c(N)c1 | inactive
COC(=O)[C@H](Cc1ccccc1)NC(=O)[C@@H](N)CC(=O)O (H-Asp-Phe-OMe) | inactive

Structure (SMILES) | outcome
CC(C)(C)N | inactive
CCCCOC(=O)C(C)CC (stereo not given) | inactive
CCCCCCOc1ccc(N)cc1 | inactive
CCC1COC(=O)O1 (stereo not given) | inactive
O=C(O)CC(C(=O)O)S(=O)(=O)O (stereo not given) | inactive
CC1=CCC(C(C)C)C=C1 (stereo not given) | inactive
CCCCOCC(C)O (stereo not given) | inactive
CCCC(CC)c1ccccc1 (stereo not given) | inactive
C=CCCCCCCCCO | inactive
CC(=O)OCC=C(C)C | inactive
CCc1cccc(C)c1N(C(=O)CS(=O)(=O)O)C(C)COC (stereo not given) | inactive
CC(C)C(=O)OCCc1ccccc1 | inactive
CN(C)c1ccc2nc3ccc(=[N+](C)C)cc-3sc2c1 | inactive
CCCCCCCCCCCC(C)=O | inactive
CCOC(=O)CC(=O)c1ccccc1 | inactive
c1ccc(-c2nc3ccccc3[nH]2)cc1 | inactive
CCCCOC(=O)CCC(C)=O | inactive
O=C(OCCc1ccccc1)c1ccccc1 | inactive
O=C(Oc1ccccc1)c1ccccc1O | inactive
CCCCCCCCCCCCCCCCCCOS(=O)(=O)O | inactive
